Source: PubChem BioAssay
Activity calls are given as the source filed them. Unless noted, no rule for the calls is given here.

Key:
[1] = A549 cell viability effects, profiling panel, calcein-AM fluorescence, 48 h, basal (AID 1162); settings: higher = more signal; also: test concentration not given here
[2] = adipocyte viability effects, profiling panel, cell-based, 3T3-L1 adipocytes, calcein-AM fluorescence, 48 h, basal (AID 1163); settings: 3T3-L1 adipocytes viability, higher = more signal; also: test concentration not given here
[3] = HepG2 cell viability effects, profiling panel, calcein-AM fluorescence, 48 h, basal (AID 1164); settings: higher = more signal; also: test concentration not given here
[4] = MM1S cell viability effects, profiling panel, calcein-AM fluorescence, 48 h, basal (AID 1165); settings: higher = more signal;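 also: viability of MM1S multiple myeloma cells under basal unstimulated conditions; test concentration not given here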
[5] = basal RPMI8226 viability, no added stimulus, profiling panel, cell-based, calcein-AM fluorescence, 48 h, PK04 Diversity Set (AID 1166); settings: RPMI8226 myeloma viability, higher = more signal;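 also: cells grown under basal conditions without added stimulus; test concentration not given here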
[6] = basal HepG2 mitochondrial membrane potential changes, profiling panel, cell-based, JC-1 fluorescence, 24 h, 100 nL compound (AID 1167); settings: higher = more signal; also: test concentration not given here
[7] = basal 3T3-L1 adipocyte mitochondrial potential changes, profiling panel, cell-based, JC-1 fluorescence, 3T3-L1 adipocytes, 24 h, 100 nL compound (AID 1168); settings: JC-1 mitochondrial fluorescence, higher = more signal, called active from +8 up or from −8 down; also: test concentration not given here
[8] = basal RPMI8226 mitochondrial membrane potential changes, profiling panel, cell-based, JC-1 fluorescence, 24 h, 100 nL compound (AID 1169); settings: RPMI8226 myeloma, JC-1 mitochondrial potential fluorescence, higher = more signal; also: test concentration not given here
[9] = basal MM1S mitochondrial membrane potential changes, profiling panel, cell-based, JC-1 fluorescence, 24 h, 100 nL compound (AID 1170); settings: higher = more signal; also: test concentration not given here
[10] = A549 lung cancer cell viability effects, profiling panel, resazurin fluorescence, 24 h, PK04 Diversity Set (AID 1171); settings: higher = more signal, called active from +8 up or from −8 down; also: test concentration not given here
[11] = HepG2 liver cancer cell viability effects, profiling panel, resazurin fluorescence, 24 h, PK04 Diversity Set (AID 1172); settings: higher = more signal; also: test concentration not given here
[12] = basal S. cerevisiae growth modulation, no modifier, primary screen, OD600, strain BY4716, 24 h, basal condition (AID 1173); settings: OD600, 24 h, higher = more signal, called active from +8 up or from −8 down
[13] = MM1S myeloma cell viability, profiling panel, resazurin fluorescence, basal, 24 h, PK04 Diversity Set (AID 1174); settings: higher = more signal, called active from +8 up or from −8 down;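 also: MM1S multiple myeloma cell line; test concentration not given here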
[14] = biological target: Dihydroorotate dehydrogenase (quinone), mitochondrial (Plasmodium falciparum (isolate 3D7)) (UniProt Q08210); experiment: PfDHODH enzyme inhibitors, primary screen, biochemical, C-terminal His tag, absorbance 600 nm (AID 1175); settings: DCIP absorbance 600 nm, higher = more signal, called active from +8 up or from −8 down;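 also: recombinant parasite enzyme with a five histidine tag at its C terminus; test concentration not given here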
[15] = P. aeruginosa biofilm formation inhibitors, primary screen, strain PAO1, LB-PBS medium, absorbance 600 nm (AID 1176); also: test concentration not given here; settings: P. aeruginosa PAO1 growth/biofilm, A600, 12 h; higher = more signal
[16] = S. cerevisiae RM11-1a growth modifiers, primary screen, strain RM11-1a, OD600, basal, 24 h (AID 1177); settings: OD600, 24 h, higher = more signal, called active from +8 up or from −8 down;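 also: cultures grown under basal conditions with no added stressor; test concentration not given here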
[17] = E. coli acrAB mutant growth effects, primary screen, E. coli filamentation inducers, strain DRC39, OD650, 24 h (AID 1178); settings: higher = more signal, called active from +8 up or from −8 down;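 also: growth measured as culture turbidity by optical density at 650 nm; test concentration not given here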
[18] = E. coli acrAB mutant growth effects, primary screen, E. coli filamentation inducers, strain DRC39, OD650, 48 h (AID 1179);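 also: screen aims at cell division blockers that make cells filament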; settings: E. coli DRC39 delta-acrAB growth, higher = more signal, called active from +8 up or from −8 down
[19] = RPMI8226 myeloma cell viability, profiling panel, resazurin fluorescence, basal, 24 h, PK04 Diversity Set (AID 1180); settings: higher = more signal;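 also: RPMI8826 multiple myeloma cell line at 5000 cells per well; test concentration not given here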
[20] = biological target: E3 ubiquitin-protein ligase XIAP (Homo sapiens) (UniProt P98170); experiment: XIAP binders, primary screen, biophysical, small-molecule microarray, fluorescence 635 nm (AID 1181); settings: small-molecule microarray binding, higher = more signal;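 also: score merges 667 nm emission and signal to noise over triplicate slides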
Sequence of E3 ubiquitin-protein ligase XIAP (Homo sapiens) (P98170 whole entry, looked up): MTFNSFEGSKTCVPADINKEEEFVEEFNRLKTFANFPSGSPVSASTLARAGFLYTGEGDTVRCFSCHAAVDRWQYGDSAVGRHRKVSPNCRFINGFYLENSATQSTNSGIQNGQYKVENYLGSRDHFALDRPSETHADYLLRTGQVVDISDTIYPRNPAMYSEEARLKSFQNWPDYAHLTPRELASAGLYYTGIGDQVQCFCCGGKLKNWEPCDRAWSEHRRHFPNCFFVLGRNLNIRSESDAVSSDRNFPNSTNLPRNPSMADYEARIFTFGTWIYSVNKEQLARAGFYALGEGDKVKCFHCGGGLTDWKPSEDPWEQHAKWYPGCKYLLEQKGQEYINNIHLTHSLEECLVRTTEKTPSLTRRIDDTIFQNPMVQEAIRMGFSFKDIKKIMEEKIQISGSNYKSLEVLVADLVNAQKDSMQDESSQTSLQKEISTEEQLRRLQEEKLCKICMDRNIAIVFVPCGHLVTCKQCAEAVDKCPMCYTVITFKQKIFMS

Sequence of Dihydroorotate dehydrogenase (quinone), mitochondrial (Plasmodium falciparum (isolate 3D7)) (Q08210 whole entry, looked up): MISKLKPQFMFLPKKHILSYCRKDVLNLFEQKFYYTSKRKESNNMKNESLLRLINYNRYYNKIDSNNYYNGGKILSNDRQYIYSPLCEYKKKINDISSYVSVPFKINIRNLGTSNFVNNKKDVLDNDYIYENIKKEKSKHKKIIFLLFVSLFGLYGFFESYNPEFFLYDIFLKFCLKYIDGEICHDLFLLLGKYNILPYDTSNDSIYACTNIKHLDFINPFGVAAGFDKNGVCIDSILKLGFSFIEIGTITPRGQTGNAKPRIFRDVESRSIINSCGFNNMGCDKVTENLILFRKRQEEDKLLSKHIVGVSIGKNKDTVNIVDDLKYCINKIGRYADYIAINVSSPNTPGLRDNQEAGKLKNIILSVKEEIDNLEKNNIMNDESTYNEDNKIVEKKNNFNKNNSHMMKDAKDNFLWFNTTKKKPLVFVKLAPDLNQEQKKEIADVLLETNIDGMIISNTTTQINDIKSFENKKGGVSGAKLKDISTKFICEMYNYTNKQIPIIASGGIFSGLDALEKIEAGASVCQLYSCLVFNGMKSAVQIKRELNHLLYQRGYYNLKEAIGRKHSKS

Compound | z-score [1] | z-score [2] | z-score [3] | z-score [4] | z-score [5] | z-score [6] | z-score [7] | z-score [8] | z-score [9] | z-score [10] | z-score [11] | z-score [12] | z-score [13] | composite z-score [14] | z-score [15] | z-score [16] | z-score [17] | z-score [18] | z-score [19] | composite z-score [20]
C=CC[C@@]1(C(=O)O)N=C(c2ccc(OCCCO)cc2)O[C@@H]1c1ccccc1 | 0.819 | -0.563 | 1.59 | 0.576 | -0.252 | 0.89 | 0.995 (inactive) | -0.462 | -0.341 | 0.353 (inactive) | 1.53 | -1.07 (inactive) | 0.753 (inactive) | 0.977 (inactive) | -0.568 (inactive) | 0.0596 (inactive) | -0.0277 (inactive) | 1.2 (inactive) | 1.4 | 0.559
COc1cc(CO)cc(I)c1O[C@H]1C=C(C(=O)NCCO)C[C@@H](N(CC2CCCCC2)C(=O)c2ccc(C(F)(F)F)cc2)[C@@H]1O | 0.608 | -0.535 | 1.42 | 0.639 | -0.189 | 0.214 | -0.0651 (inactive) | -1.09 | -0.337 | 0.126 (inactive) | 0.445 | -1.02 (inactive) | -0.327 (inactive) | 0.345 (inactive) | 0.425 (inactive) | 0.183 (inactive) | 0.342 (inactive) | 0.212 (inactive) | 0.508 | 0.0859
NCCCCCCNC(=O)[C@@H]1C[C@@H]2C(=O)N3CCC[C@H]3C(=O)N2[C@@H]1c1ccc(O)cc1 | -0.428 | 0.548 | 0.442 | -0.0269 | -0.292 | -0.0719 | -0.202 (inactive) | 0.0552 | 0.0553 | -0.578 (inactive) | -0.0529 | -0.547 (inactive) | -0.233 (inactive) | -1.18 (inactive) | -0.282 (inactive) | -0.407 (inactive) | -0.188 (inactive) | -0.196 (inactive) | -0.134 | -0.209
C=C(CCCC)/C(=C/C[C@@H](OC(C)=O)c1ccc(CO)o1)c1cc(C(=O)OC)ccc1OC | 0.813 | -0.504 | 0.882 | -1.81 | -0.564 | 0.152 | -0.573 (inactive) | 0.507 | -1.36 | 0.111 (inactive) | -0.345 | -1.63 (inactive) | -0.493 (inactive) | -2.63 (inactive) | 1.23 (inactive) | 0.0168 (inactive) | -0.122 (inactive) | -0.194 (inactive) | 0.0716 | -0.0367
[N-]=[N+]=NCc1ccccc1C[C@]1(C(=O)NCC(O)CO)N=C(c2ccc(OCCCO)cc2)O[C@H]1c1ccccc1CN=[N+]=[N-] (stereo not given in full) | -0.905 | 1.01 | -0.426 | -2.3 | -2.6 | 0.136 | -0.323 (inactive) | -1.02 | -0.555 | -0.402 (inactive) | -0.459 | -0.804 (inactive) | -0.449 (inactive) | -0.212 (inactive) | 1.09 (inactive) | 0.18 (inactive) | 0.78 (inactive) | -0.012 (inactive) | -0.881 | -0.149
C=CCNC(=O)[C@@H]1[C@H]2C(=O)O[C@H](c3ccccc3)[C@H](c3ccccc3)N2[C@H](c2ccc(OCCO)cc2)[C@@]12C(=O)N(C(=O)OCCOC)c1ccc(C#CC3=CCCCC3)cc12 | -0.549 | -0.354 | 0.0468 | -1.45 | -1.59 | -0.893 | -0.0381 (inactive) | -0.814 | -1.57 | -1.01 (inactive) | -0.344 | 1.83 (inactive) | -0.897 (inactive) | -1.47 (inactive) | 2.17 (inactive) | 2.57 (inactive) | -0.713 (inactive) | -0.206 (inactive) | -1.66 | -0.426
COC(=O)C(CC#Cc1ccc2c(c1)[C@]1(C(=O)N2)[C@H](C(=O)O)[C@H]2C(=O)O[C@H](c3ccccc3)[C@H](c3ccccc3)N2[C@@H]1c1ccccc1OCCO)C(=O)OC | -0.045 | -0.182 | -0.219 | -3.26 | -4.09 | -2.93 | -0.236 (inactive) | -0.441 | -1.98 | -0.327 (inactive) | 0.289 | -0.307 (inactive) | 0.0819 (inactive) | -18.9 (active) | 2.07 (inactive) | 2.55 (inactive) | 0.698 (inactive) | 0.202 (inactive) | -4.42 | -0.0673
CN(C)CCCCNC(=O)[C@H]1C[C@H]2C(=O)N3CCC[C@H]3C(=O)N2[C@H]1c1ccc(O)cc1 | -0.448 | 0.862 | -0.55 | 0.26 | 0.293 | -0.835 | -0.104 (inactive) | 0.613 | -0.927 | 0.228 (inactive) | 0.769 | -0.659 (inactive) | 0.949 (inactive) | -0.884 (inactive) | 1.99 (inactive) | -0.35 (inactive) | -0.476 (inactive) | -0.565 (inactive) | -0.536 | -0.192
NCCCCCNC(=O)[C@@H]1C[C@@H]2C(=O)N[C@@H](CCCCN)C(=O)N2[C@@H]1c1cccc(OCCO)c1 | 0.338 | 0.337 | 0.68 | 0.89 | 0.269 | 0.0184 | 1.37 (inactive) | -0.698 | -0.362 | 0.714 (inactive) | 1.03 | 0.198 (inactive) | 1.11 (inactive) | -0.308 (inactive) | -0.105 (inactive) | -0.0041 (inactive) | 0.928 (inactive) | 1.22 (inactive) | 1 | -0.399
